The values that follow come from PubChem BioAssay.

The structures appear in SMILES notation. Inconclusive results are not listed. Calls of active or inactive are those of the source.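 How the source made its calls, unless noted: active means binding below the plate cutoff, the plate median minus 3 SD, with a reading above zero; inconclusive means below the plate cutoff but reading exactly zero; inactive means the rest.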

Assay [1] can be described thus: yeast TOR pathway RPL19A-GFP modulators, primary screen, cell-based, S. cerevisiae, multiplex flow cytometry (AID 1862; in the data active means percent of DMSO control GFP below about 86%;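 further: lower values mimic rapamycin by blocking the RPL19A rise seen in DMSO cells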). The settings on record: S. cerevisiae RPL19A-GFP strain, flow cytometry fluorescence, 3 h; at 10 µM; stronger effect = lower value.
Assay [2] is described as follows: modulators of MEP2-GFP levels in yeast, primary screen, S. cerevisiae, multiplex flow cytometry (AID 1867;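 active means GFP response, as percent of the DMSO control, above the screen-wide mean plus 3 SD, about 139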;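 further: median GFP channel fluorescence of barcode-gated MEP2-GFP cells measured by flow cytometry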). The settings on record: S. cerevisiae MEP2-GFP strain, 3 h, at 10 µM, stronger effect = higher value, 100% means same as DMSO wells.
Assay [3] in a line: modulators of CIT2-GFP expression in yeast, primary screen, S. cerevisiae, GFP fusion, multiplex flow cytometry (AID 1870;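 active means percent response above a set limit, the screen-wide mean plus 3 SD, cut at about 130% in these data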;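 further: barcoded CIT2-GFP strain pooled with four other GFP strains with rapamycin as positive control; median GFP fluorescence per well over plate mean of DMSO wells so 100% = DMSO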). Particulars: 3 h, at 10 µM, stronger effect = higher value.
The nature of assay [4]: modulators of LAP4-GFP expression in yeast, primary screen, S. cerevisiae, multiplex flow cytometry (AID 1873;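 active means GFP signal, as percent of the solvent control, above the screen mean plus 3 SD, about 149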). Particulars: 3 h, at 10 µM, stronger effect = higher value. On the technique in general: In flow cytometry, cells or beads pass a laser one at a time.
The nature of assay [5]: modulators of AGP1-GFP expression in yeast TOR pathway, primary screen, cell-based, multiplex flow cytometry, S. cerevisiae (AID 1887;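 active means GFP signal above the screen-wide mean plus 3 SD, that is over about 124.5% of the solvent control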;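 further: AGP1-GFP fusion strain of S. cerevisiae within a five-strain barcoded multiplex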). Particulars: 3 h, at 10 µM, stronger effect = higher value.
A short description of assay [6]: inhibitors of CD8+ T cell-vesicle binding, pilot screen, LFA-1/ICAM-1 modulator project, MLPCN validation set, flow cytometry (AID 2523;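 active means response below a set limit, under 55% cells CD8-positive and vesicle-bound, and CD8 cells' 90th-percentile brightness under 279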;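 on vesicle binding response: mean PE anti-B7-1 fluorescence of CD8+ cells relative to row control; 100% = QL9-loaded vesicles with DMSO vehicle in the same plate row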). Particulars: 2C mouse CD8+ T cells, at 7 µM, stronger effect = lower value; double positive events: measured here: CD8+/vesicle+ event percentage.
Assay [7] addresses Integrin beta-1 (Homo sapiens) + Integrin alpha-4 (Homo sapiens) (UniProt P13612+P05556). The assay is described as follows: inhibition of HUTS-21 binding to VLA-4, pilot screen, VLA-4 allosteric modulator project, U937 cells, HUTS-21 mAb, flow cytometry, validation set (AID 2674;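 active means inhibition above 50%, about 3 SD of the validation set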;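 further: antibody binding induced by the VLA-4 ligand LDV present at three times its Kd; 0% = LDV ligand with antibody and no compound and 100% = antibody without LDV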). The settings on record: HUTS-21 LIBS mAb binding, at 6.7 µM, stronger effect = higher value, binding induced by LDV ligand.

Assay [8] in a line: superoxide lowering in aged yeast cells, pilot screen, validation compound set (AID 2706;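 active means superoxide response below 65% of plate, a cut near 3 SD across the whole screen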;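 further: yeast exposed to compound for one week at 30 degrees C before staining; 100% = mean of all compound wells on the same plate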). Particulars: S. cerevisiae aging, superoxide DHE fluorescence; at 10 µM; stronger effect = lower value.
In assay [9] the target is Beta-adrenergic receptor kinase 1 (Homo sapiens) (UniProt P25098). Put plainly: GRK2 binders displacing RNA aptamer, biochemical, validation, human GRK2, bead flow cytometry (AID 488806;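 active means aptamer binding inhibition above 30%, about 3 SD of noise from non-fluorescent compounds; inactive means inhibition at or below 30%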). Particulars: bead-bound GRK2, FAM-aptamer displacement, at 10 µM, stronger effect = higher value.
Assay [10] has as its target Beta-2 adrenergic receptor (Homo sapiens) (UniProt P07550). The assay is described as follows: beta2AR agonists driving receptor internalization, pilot screen, cell-based, FAP fluorogen, flow cytometry, validation set (AID 504459;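 active means percent response above 42, roughly 3 SD of non-fluorescent test compounds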;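 further: agonist-driven loss of surface beta2AR via internalization measured by FAP dye flow cytometry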). The settings on record: Am2.2-beta2AR cells, FAP surface receptor flow cytometry; at 10 µM; stronger effect = higher value.
For assay [11], the target named is AP-2 complex subunit beta (Homo sapiens) (UniProt P63010). Put plainly: inhibitors of arrestin peptide binding to AP2, pilot screen, biochemical, validation set, GST-AP2 beads, flow cytometry (AID 504541;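 active means inhibition above 54%, about 3 SD of non-fluorescent compounds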;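 further: AP2 carries R879A mutation and is captured from E. coli lysate; bead-bound FITC arrestin peptide fluorescence measuring arrestin peptide binding to AP2; 0% = DMSO wells and 100% = excess unlabeled arrestin peptide control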). Particulars: FITC arrestin peptide, at 10 µM, stronger effect = higher value, AP2 beta2 appendage fragment, R879A mutant.
A short description of assay [12]: yeast V-ATPase proton transport modulators, S. cerevisiae, pHLuorin, HTS validation (AID 504600; in the data active means response above about 15%;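 further: plate controls were DMSO for no effect and reference compound for full effect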). The settings on record: S. cerevisiae pHLuorin cytosolic pH, at 10 µM, stronger effect = higher value.
Assay [13] deals with anti-desmoglein-3 scFv antibody binding to human DSG3. Put plainly: inhibitors of anti-DSG3 scFv binding to DSG3, pilot screen, biochemical, validation compound set, bead-based, flow cytometry (AID 588368).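 Further: signal is the median channel fluorescence of bead-bound GFP antibody.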 Particulars: Protein G beads, DSG3-Fc, scFv-GFP binding, at 10 µM, stronger effect = lower value.
A short description of assay [14]: inhibitors of fungal efflux pumps CDR1, CDR2, MDR1, pilot screen, validation compound set, multiplex, phenotypic (AID 588506;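 active means efflux inhibition above 0.42, the validation set average plus 4 SD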;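 further: Nile Red retained in cells so higher fluorescence means more efflux inhibition; 0 = negative control wells and 1 = enniatin B 25 µM full block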). The settings on record: S. cerevisiae pump-expressing triplex, Nile Red efflux flow cytometry; at 10 µM; stronger effect = higher value; the pumps come from Candida albicans.
The target in assay [15] is ATP-binding cassette sub-family B member 6 (Homo sapiens) (UniProt Q9NP58). The assay is described as follows: ABCB6 transporter inhibitors, pilot screen, K562-ABCB6 cells, flow cytometry, validation set (AID 588550;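 active means inhibition above the screen-wide mean plus 3 SD, about 51%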;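 further: 0% = DMSO wells and 100% = benzethonium chloride 70 µM positive control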). The settings on record: K562-ABCB6 porphyrin accumulation, 1 h, at 10 µM, stronger effect = higher value.
Assay [16] can be described thus: promoters of myeloid differentiation in arrested cells, primary screen, cell-based, GFP/MAC1 double positive, flow cytometry, validation set (AID 588685;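 active means differentiation response of at least 50%, scaled between solvent and reference control, from cells with both markers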;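 further: compound exposure lasts four days before antibody staining and flow analysis; 0% = DMSO wells and 100% = 5 µM fulvestrant positive control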). Particulars: ER-HoxA9 marrow cells, stronger effect = higher value, normalized: vehicle 0, fulvestrant 100.

Sequence of Beta-2 adrenergic receptor (Homo sapiens) (P07550 whole entry, looked up): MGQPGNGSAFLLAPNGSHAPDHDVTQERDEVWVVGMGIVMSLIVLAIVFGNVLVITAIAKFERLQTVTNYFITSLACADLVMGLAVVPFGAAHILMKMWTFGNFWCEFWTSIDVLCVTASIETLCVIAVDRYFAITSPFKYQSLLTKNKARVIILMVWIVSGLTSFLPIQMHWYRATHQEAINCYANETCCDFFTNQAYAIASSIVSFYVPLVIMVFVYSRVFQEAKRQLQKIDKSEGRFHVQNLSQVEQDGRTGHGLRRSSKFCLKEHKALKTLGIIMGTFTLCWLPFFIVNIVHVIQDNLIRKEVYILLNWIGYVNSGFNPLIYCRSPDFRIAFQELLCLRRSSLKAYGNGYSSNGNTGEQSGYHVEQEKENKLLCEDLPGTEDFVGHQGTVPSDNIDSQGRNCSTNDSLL
Sequence of AP-2 complex subunit beta (Homo sapiens) (P63010 whole entry, looked up, the tested form may be a part, one chain of several): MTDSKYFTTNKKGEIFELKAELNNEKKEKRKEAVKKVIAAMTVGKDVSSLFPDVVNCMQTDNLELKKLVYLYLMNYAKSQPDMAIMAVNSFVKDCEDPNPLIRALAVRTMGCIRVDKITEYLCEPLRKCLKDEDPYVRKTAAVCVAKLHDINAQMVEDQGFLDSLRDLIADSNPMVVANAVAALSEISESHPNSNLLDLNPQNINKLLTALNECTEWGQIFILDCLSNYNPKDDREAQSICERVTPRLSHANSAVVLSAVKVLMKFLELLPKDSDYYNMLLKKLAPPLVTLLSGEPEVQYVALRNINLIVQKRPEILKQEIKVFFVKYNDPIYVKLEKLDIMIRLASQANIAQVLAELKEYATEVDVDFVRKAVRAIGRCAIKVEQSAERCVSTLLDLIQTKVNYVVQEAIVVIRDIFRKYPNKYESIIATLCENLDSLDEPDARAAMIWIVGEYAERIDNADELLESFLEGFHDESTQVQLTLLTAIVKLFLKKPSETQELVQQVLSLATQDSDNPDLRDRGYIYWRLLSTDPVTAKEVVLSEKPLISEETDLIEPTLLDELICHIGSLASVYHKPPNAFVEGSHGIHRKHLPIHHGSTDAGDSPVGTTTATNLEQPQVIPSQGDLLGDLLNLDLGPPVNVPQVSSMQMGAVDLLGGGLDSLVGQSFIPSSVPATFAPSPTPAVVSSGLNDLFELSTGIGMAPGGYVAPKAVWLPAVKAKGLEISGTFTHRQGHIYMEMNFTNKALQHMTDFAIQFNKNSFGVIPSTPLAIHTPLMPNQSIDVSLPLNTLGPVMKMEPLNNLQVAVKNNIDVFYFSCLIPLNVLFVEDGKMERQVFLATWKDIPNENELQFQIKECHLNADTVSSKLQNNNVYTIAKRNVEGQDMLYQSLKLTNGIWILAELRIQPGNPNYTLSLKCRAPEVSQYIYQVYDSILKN
Sequence of Beta-adrenergic receptor kinase 1 (Homo sapiens) (P25098 whole entry, looked up): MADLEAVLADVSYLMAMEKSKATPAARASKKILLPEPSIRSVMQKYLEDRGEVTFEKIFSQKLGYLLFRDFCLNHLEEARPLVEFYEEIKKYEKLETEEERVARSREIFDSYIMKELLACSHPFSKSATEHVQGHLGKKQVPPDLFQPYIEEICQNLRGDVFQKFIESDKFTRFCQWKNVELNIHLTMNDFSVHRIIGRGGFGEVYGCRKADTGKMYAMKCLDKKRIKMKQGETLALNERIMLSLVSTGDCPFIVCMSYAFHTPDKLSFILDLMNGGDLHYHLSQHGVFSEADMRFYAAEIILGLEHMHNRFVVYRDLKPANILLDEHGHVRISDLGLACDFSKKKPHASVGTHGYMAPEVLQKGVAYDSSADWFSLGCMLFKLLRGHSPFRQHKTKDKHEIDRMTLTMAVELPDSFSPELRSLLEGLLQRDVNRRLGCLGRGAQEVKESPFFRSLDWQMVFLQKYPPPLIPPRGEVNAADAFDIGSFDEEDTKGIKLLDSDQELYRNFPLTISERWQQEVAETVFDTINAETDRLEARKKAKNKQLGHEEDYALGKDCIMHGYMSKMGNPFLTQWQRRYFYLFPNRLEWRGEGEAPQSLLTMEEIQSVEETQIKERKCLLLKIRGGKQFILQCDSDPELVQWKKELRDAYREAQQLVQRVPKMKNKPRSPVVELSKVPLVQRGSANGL
Sequence of ATP-binding cassette sub-family B member 6 (Homo sapiens) (Q9NP58 whole entry, looked up): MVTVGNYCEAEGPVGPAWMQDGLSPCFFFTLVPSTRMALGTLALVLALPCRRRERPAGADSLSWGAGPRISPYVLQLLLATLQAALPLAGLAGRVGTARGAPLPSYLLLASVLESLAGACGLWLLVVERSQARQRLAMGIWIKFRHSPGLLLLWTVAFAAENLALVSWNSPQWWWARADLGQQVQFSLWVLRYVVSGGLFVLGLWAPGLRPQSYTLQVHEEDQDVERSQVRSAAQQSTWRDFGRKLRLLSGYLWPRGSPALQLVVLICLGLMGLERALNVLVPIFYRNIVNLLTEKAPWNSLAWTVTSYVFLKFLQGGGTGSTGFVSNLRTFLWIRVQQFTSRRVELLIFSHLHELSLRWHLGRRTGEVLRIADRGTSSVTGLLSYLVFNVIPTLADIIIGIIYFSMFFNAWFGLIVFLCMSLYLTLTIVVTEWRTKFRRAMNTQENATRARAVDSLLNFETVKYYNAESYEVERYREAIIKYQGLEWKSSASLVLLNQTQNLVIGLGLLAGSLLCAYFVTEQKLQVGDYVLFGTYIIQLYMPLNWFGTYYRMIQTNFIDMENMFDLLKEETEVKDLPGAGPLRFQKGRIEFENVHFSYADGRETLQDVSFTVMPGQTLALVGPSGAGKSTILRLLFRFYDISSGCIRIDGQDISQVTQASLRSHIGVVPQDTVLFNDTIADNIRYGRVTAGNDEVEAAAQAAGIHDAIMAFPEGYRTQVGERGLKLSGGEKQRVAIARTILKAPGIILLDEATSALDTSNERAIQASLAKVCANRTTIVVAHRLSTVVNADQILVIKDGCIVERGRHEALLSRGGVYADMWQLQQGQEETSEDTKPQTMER
Sequence of Integrin beta-1 (Homo sapiens) + Integrin alpha-4 (Homo sapiens) (P05556 whole entry, looked up): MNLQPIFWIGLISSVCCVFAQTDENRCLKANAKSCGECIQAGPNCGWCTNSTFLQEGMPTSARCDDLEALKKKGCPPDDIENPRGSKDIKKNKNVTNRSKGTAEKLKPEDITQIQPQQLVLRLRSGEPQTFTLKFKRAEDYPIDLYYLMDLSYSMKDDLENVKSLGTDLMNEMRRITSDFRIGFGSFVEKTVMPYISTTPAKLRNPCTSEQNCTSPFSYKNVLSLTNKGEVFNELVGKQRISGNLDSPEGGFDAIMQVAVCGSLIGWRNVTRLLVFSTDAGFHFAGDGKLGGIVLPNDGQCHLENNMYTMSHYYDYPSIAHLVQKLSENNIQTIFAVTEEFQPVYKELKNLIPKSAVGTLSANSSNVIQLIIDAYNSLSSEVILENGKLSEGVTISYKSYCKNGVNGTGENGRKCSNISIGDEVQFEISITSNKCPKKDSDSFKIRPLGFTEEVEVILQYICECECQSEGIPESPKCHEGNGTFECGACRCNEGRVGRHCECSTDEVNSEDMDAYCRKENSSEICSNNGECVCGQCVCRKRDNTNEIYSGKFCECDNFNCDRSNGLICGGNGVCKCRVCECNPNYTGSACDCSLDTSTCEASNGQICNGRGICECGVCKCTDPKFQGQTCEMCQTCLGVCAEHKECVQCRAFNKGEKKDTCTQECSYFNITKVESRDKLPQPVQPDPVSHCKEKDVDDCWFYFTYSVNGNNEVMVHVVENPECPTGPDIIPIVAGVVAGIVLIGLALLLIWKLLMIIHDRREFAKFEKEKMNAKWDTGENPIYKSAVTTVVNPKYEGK
Sequence of Integrin beta-1 (Homo sapiens) + Integrin alpha-4 (Homo sapiens) (P13612 whole entry, looked up): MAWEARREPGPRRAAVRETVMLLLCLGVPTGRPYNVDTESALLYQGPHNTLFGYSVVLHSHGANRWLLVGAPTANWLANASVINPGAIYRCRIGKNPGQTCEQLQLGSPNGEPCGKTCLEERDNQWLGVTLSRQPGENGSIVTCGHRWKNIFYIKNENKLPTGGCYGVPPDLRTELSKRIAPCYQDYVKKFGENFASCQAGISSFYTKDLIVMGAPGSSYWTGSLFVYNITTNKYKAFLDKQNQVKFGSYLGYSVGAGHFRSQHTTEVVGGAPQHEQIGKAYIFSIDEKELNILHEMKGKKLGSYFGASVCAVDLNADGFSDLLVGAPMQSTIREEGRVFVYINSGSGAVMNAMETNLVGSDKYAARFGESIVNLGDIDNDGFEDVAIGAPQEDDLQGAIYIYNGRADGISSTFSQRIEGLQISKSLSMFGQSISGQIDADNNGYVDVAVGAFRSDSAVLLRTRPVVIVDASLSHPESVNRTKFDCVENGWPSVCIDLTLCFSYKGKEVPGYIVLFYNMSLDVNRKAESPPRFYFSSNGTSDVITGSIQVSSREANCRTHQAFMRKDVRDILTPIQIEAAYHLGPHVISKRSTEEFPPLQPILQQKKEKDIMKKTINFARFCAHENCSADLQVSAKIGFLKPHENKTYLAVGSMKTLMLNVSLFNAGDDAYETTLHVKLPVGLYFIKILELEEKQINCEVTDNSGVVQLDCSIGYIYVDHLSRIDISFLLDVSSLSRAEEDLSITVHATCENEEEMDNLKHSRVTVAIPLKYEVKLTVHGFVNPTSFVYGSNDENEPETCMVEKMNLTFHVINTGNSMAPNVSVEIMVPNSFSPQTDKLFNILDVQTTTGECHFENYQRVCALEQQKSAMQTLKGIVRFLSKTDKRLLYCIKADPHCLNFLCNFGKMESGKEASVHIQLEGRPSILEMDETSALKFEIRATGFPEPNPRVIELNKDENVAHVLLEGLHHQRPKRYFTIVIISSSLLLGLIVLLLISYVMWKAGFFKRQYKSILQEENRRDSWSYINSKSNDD

Usually inhibition stands for the drop in the measured response relative to a control, in per cent. On to `FC(F)(F)c1ccc(-c2noc(CN3CCCN(C4CCCCC4)CC3)n2)cc1`, for which the percent of DMSO control GFP in assay [1] was 100% (inactive). In addition, the GFP response vs DMSO is 105% (inactive) in assay [2] and 93.3% (inactive) in assay [4]. Further, the percent response of DMSO control in [3] is 101% (inactive). The GFP response, % of DMSO in assay [5] was 101% (inactive). In assay [6], this compound displayed a double positive events of 62.5%. In assay [6], the vesicle binding response is 5350% (inactive). Also, the inhibition in assay [7] was -7.72% (inactive); in [11], -10.2% (inactive); in assay [15], -11% (inactive). Besides, the superoxide response (% of plate) in assay [8] was 89.3% (inactive). The aptamer binding inhibition in assay [9] is -12% (inactive). For the same compound, the response in [10] was -4.45% (inactive); in assay [12], 3.31% (inactive). Further, the binding (% of control) in [13] is 103% (inactive). Besides, in assay [14], the efflux inhibition (fraction of control) was -0.14 (inactive). Besides, the differentiation response in [16] is 33.5% (inactive).
For `Nc1ccc(S(=O)(=O)NC(=O)c2ccccc2)cc1`, the percent of DMSO control GFP in assay [1] is 100% (inactive). Further, the GFP response vs DMSO was 103% (inactive) in assay [2] and 99.9% (inactive) in assay [4]. Further, the percent response of DMSO control in assay [3] is 96.6% (inactive). Besides, the GFP response, % of DMSO in [5] was 100% (inactive). The compound also registered a double positive events in assay [6] of 57.6%. Further, the vesicle binding response in assay [6] was 30.6% (inactive). Also, the inhibition is -6.68% (inactive) in assay [7], -15.4% (inactive) in assay [11] and 11% (inactive) in [15]. In addition, the superoxide response (% of plate) in [8] was 110% (inactive). In addition, the aptamer binding inhibition in assay [9] was 1% (inactive). Also, the response was -5.78% (inactive) in assay [10] and 5.4% (inactive) in assay [12]. In addition, the binding (% of control) in assay [13] was 99.3% (inactive). For the same compound, in assay [14], the efflux inhibition (fraction of control) was -0.07 (inactive). For the same compound, in assay [16], the differentiation response was 1.22% (inactive).
`CC1=C(/C=C/C(C)=C/C=C/C(C)=C/C(=O)O)C(C)(C)CCC1`: the percent of DMSO control GFP in [1] is 106% (inactive). The GFP response vs DMSO in [2] is 106% (inactive); in [4], 125% (inactive). Further, the percent response of DMSO control in [3] was 103% (inactive). For the same compound, in [5], the GFP response, % of DMSO was 121% (inactive). The compound also registered a double positive events in [6] of 62.6%. Besides, the vesicle binding response in assay [6] was 194% (inactive). In addition, the inhibition in [7] was -2.82% (inactive); in assay [11], -5.9% (inactive); in assay [15], -2% (inactive). In addition, the superoxide response (% of plate) in assay [8] was 93.6% (inactive). In addition, the aptamer binding inhibition in assay [9] was 1% (inactive). For the same compound, the values for the response in assay [10] and in assay [12] were -11.2% (inactive) and -0.05% (inactive), respectively. For the same compound, in [13], the binding (% of control) was 101% (inactive). Further, the efflux inhibition (fraction of control) in assay [14] is 0.04 (inactive). In addition, the differentiation response in assay [16] was -6.96% (inactive).
`CC(=O)NC1C(OCc2ccccc2)OC(COC(C)=O)C(OC(C)=O)C1OC(C)=O` (stereo not given): in assay [1], the percent of DMSO control GFP is 104% (inactive). For the same compound, the results for the GFP response vs DMSO in [2] and in [4] were 104% (inactive) and 91.5% (inactive), respectively. The percent response of DMSO control in [3] was 106% (inactive). The GFP response, % of DMSO in assay [5] was 96% (inactive). Further, the double positive events in assay [6] worked out at 65.2%. Besides, in assay [6], the vesicle binding response is 183% (inactive). Further, the inhibition is -44% (inactive) in assay [7], -2% (inactive) in [11] and 2% (inactive) in assay [15]. In assay [8], the superoxide response (% of plate) was 105% (inactive). Also, the aptamer binding inhibition in assay [9] is 2% (inactive). The response is 1.83% (inactive) in [10] and -3.81% (inactive) in [12]. For the same compound, in assay [13], the binding (% of control) was 104% (inactive). Besides, the efflux inhibition (fraction of control) in assay [14] is 0.12 (inactive). Moreover, in assay [16], the differentiation response is -6.03% (inactive).
As for `CC1(C)CC(=O)C2=C(C1)c1c(ccc3ccccc13)NC2c1ccco1` (stereo not given), in assay [1], the percent of DMSO control GFP was 98.8% (inactive). Moreover, the GFP response vs DMSO in [2] was 105% (inactive); in [4], 123% (inactive). The percent response of DMSO control in assay [3] was 93.9% (inactive). Moreover, the GFP response, % of DMSO in assay [5] was 99.5% (inactive). The double positive events in [6] turned out to be 57%. In addition, the vesicle binding response in assay [6] is 182% (inactive). Also, the figures for the inhibition in [7], in assay [11] and in [15] were -8.62% (inactive), 13.8% (inactive) and 3% (inactive), respectively. The superoxide response (% of plate) in [8] was 107% (inactive). Moreover, the aptamer binding inhibition in [9] was 6% (inactive). The values for the response in [10] and in [12] were 14.4% (inactive) and 1.12% (inactive), respectively. In addition, the binding (% of control) in assay [13] is 104% (inactive). Also, in assay [14], the efflux inhibition (fraction of control) was -0.06 (inactive). Moreover, the differentiation response in assay [16] is 28% (inactive).
